Values joined by “and” are separate entries in the source; they are usually repeats but may differ in a detail not shown here. Equal entries are not always repeated. Inconclusive results are not listed. A call without a number means that no potency is given here. A structure can be active in one record and inactive in another. Active and inactive are the calls of the source. Calls follow the shape of the dose curve; as a rule, active = well fitted cell-killing curve with a large enough effect in the repeat runs; inconclusive = weak or mixed curves; inactive = flat fitted curve, though single readings scatter.
Potency is read from the fitted curve at half-maximal effect.

The experiment is described as follows: qHTS RealTime-Glo MT Cell Viability Assay in HepG2 cells - 8 hour (AID 1224873). Also: nearly all actives have a fitted effect of over 55% in size. To be noted: RealTime-Glo luminescence; series mostly up to 76.8 µM. An excerpt: National Center for Advancing Translational Sciences [NCATS]
NIH Chemical Genomics Center [NCGC]
U.S. Environmental Protection Agency [EPA]
National Institutes of Environmental Health Sciences [NIEHS]
National Toxicology Program [NTP]
U.S. Food and Drug Administration [FDA]
Measure of cell viability is critical in the cell-base assay. Analysis of cell viability is necessary for the characterization of cell responses to cytotoxic drugs and environmental stress. A RealTime-Glo MT Cell Viability Assay to monitor cell viability in real time of continues cell culture during 40 hours of compound treatment was used to screen Tox21 10K library compounds in HepG2 cells. The RealTime-Glo MT Cell Viability Assay is a nonlytic, homogeneous, bioluminescent method to measure cell viability in real time using a simple, plate-based method. The assay involves adding NanoLuc luciferase and a cell-permeant prosubstrate to cells in culture. Viable cells reduce the proprietary prosubstrate to generate a substrate for NanoLuc luciferase. This substrate diffuses from cells into the surrounding culture medium, where it is rapidly used by the NanoLuc Enzyme to produce a luminescent signal. The signal correlates with the number of viable cells, making the assay well suited for cytotoxicity studies.
Tox21 Assay Protocol Summary:
The mixture of HepG2 cell suspension and reagents were dispensed at 600cells/6 ul/well in 1536-well tissue culture treated black solid bottom plates using a Multidrop dispenser. After the assay plates were incubated at a 37 C/5% CO2 incubator for 5 hours, 23 nL of compounds dissolved in DMSO, positive and negative controls was transferred to the assay plate by a pintool work station. The plates were incubated at 37 C for 40 hours. The luminescence intensity were measured at 0h, 8h, 16h, 24h, 32h and 40h time points using ViewLux plate reader during compound treatment.
In general terms: qHTS replaces the single test concentration by a dilution series.
For the compound `CC(C)=CC1C(C(=O)OCN2C(=O)C3=C(CCCC3)C2=O)C1(C)C` (stereo not given), the Potency result was “inactive”.

`CCOP(=S)(OCC)OP(=S)(OCC)OCC`: the Potency entry was “inactive”.

`COC(=O)Nc1nc2ccccc2[nH]1`: the Potency result is “inactive”.

Regarding `COP(=S)(OC)Oc1ccc(Sc2ccc(OP(=S)(OC)OC)cc2)cc1`, the Potency entry was “inactive”.

In the case of `NN=C(N)N`, the Potency result was “inactive”.

Turning to `ClC(Cl)=C(Cl)C(Cl)=C(Cl)Cl`, the Potency entry is “inactive”.

In the case of `CNC(=S)S`, the Potency result is “inactive”.

Turning to `CC(C)(O)C(=O)Nc1ccc([N+](=O)[O-])c(C(F)(F)F)c1`, the Potency result is “inactive”.

`Nc1ccc([N+](=O)[O-])cc1N`: the Potency result is “inactive”.

For `C[N+](C)(C)CC(=O)[O-]`, the Potency result was “inactive”.

Take `Oc1ccc(Cl)cc1Cc1ccccc1`: the Potency is 49.6 µM (active) and inactive.

Regarding `CCCCSP(=O)(SCCCC)SCCCC`, the Potency entry was “inactive”.

As to `C=CC(Cl)CCl` (stereo not given), the Potency result was “inactive”.

Regarding `CNC(=O)Oc1cccc2c1OC(C)(C)C2`, the Potency entry is “inactive”.

Regarding `Cc1ccc(N=CN(C)C=Nc2ccc(C)cc2C)c(C)c1`, the Potency result is “inactive”.

In the case of `C[C@]12CC[C@H]3[C@@H](CCC4=CC(=O)CC[C@@H]43)[C@@H]1CC[C@@H]2O`, the Potency entry is “inactive”.

With `C[C@]12CCC(=O)C=C1CC[C@@H]1[C@@H]2CC[C@@]2(C)[C@H]1CC[C@]2(C)O`, the Potency result was “inactive”.

Turning to `O=C1C(Cl)=C(Cl)C(=O)c2ccccc21`, the Potency is 21.9 µM (active) and 6.92 µM (active).

Turning to `COc1ccc(C=O)cc1OC`, the Potency result is “inactive”.

On to `COc1ccc(CO)cc1`, for which the Potency result was “inactive”.

Consider `CC(C)Nc1ccc(Nc2ccccc2)cc1`, for which the Potency is 48.8 µM (active) and 38.9 µM (active).

As to `O=[N+]([O-])/N=C1\NCCN1Cc1ccc(Cl)nc1`, the Potency result is “inactive”.

`CC(C)CON=O`: the Potency entry was “inactive”.

Take `ClC(Cl)(Cl)Br`: the Potency entry was “inactive”.

Take `CSc1nc(NC(C)C)nc(NC(C)C)n1`: the Potency entry was “inactive”.

For the compound `[CH3][Sn]([Cl])([Cl])[Cl]`, the Potency entry was “inactive”.

As to `CCOP(=S)(OCC)SCn1c(=O)oc2cc(Cl)ccc21`, the Potency entry was “inactive”.

As to `Nc1ccc2ccccc2c1`, the Potency entry is “inactive”.

With `CC(C)(c1ccccc1)c1ccc(O)c(C(C)(C)c2ccccc2)c1`, the Potency is 48.5 µM (active) and 38.9 µM (active).

Consider `CCCCCCCCCc1ccc(O)cc1`, for which the Potency result is “inactive”.

Regarding `ClCc1ccccn1`, the Potency result is “inactive”.

With `S=c1[nH]c2ccccc2[nH]1`, the Potency entry was “inactive”.

Consider `c1ccc(C2CO2)cc1` (stereo not given), for which the Potency result was “inactive”.

As for `CCC1(c2ccc(N)cc2)CCC(=O)NC1=O` (stereo not given), the Potency entry is “inactive”.

For the compound `CCCCOCC1CO1` (stereo not given), the Potency entry was “inactive”.

Take `CCCCOCCOC(C)=O`: the Potency result was “inactive”.

Take `CCCCCCCC[N+](C)(CCCCCCCC)CCCCCCCC`: the Potency is 17.3 µM (active) and 30.9 µM (active) and 17.4 µM (active).

Consider `N#Cc1c(Cl)c(Cl)c(Cl)c(C#N)c1Cl`, for which the Potency is 42.8 µM (active) and 11 µM (active).

Consider `CC1(C)Cc2cccc(O)c2O1`, for which the Potency result was “inactive”.

For `[Cl-].[Cl-].[Cl-].[Fe+3]`, the Potency entry was “inactive”.

The values are drawn from PubChem BioAssay (Tox21).
